The campaign covered roughly 5,500 compounds. About 2,000 (36%) were called active. About 18% were inconclusive and are not listed. Rule as the data show it: active = normalized growth mostly below about 0.91 (no sharp cut-off); inconclusive = no clear call, values can overlap the other calls; inactive = mostly above about 0.92. The list shows a part of the results.
Experiment: chemical genetic growth profiling, strain panel (AID 1159580);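 also: tested at 20 µM; growth read once vehicle control cultures reached saturation at 30 °C; 1 = growth at the plate median or of vehicle wells; lower values mean less growth of the strain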
Details: growth OD

Measured: normalized growth

Nc1nc2c(ncn2C2C[C@H](O)[C@@H](CO)O2)c(=O)[nH]1 (stereo partly specified)
active: S. cerevisiae deletion strains, locus YCL029C, strain bik1, active compounds read low 0.573 | S. cerevisiae deletion strains, locus YDL192W, strain arf1, active compounds read low 0.179 | S. cerevisiae deletion strains, locus YDR101C, strain arx1, active compounds read low 0.447 | S. cerevisiae deletion strains, locus YDR318W, strain mcm21, active compounds read low 0.322 | S. cerevisiae deletion strains, locus YDR388W, active compounds read low 0.162 | S. cerevisiae deletion strains, locus YDR502C, strain sam2, active compounds read low 0.359 | S. cerevisiae deletion strains, locus YER110C, active compounds read low 0.627 | S. cerevisiae deletion strains, locus YGL086W, strain mad1, active compounds read low 0.357 | S. cerevisiae deletion strains, locus YGR135W, strain pre9, active compounds read low 0.328 | S. cerevisiae deletion strains, locus YGR252W, strain gcn5, active compounds read low 0.352 | S. cerevisiae deletion strains, locus YHR079C, strain IRE1 (second series), active compounds read low 0.446 | S. cerevisiae deletion strains, locus YHR094C, strain hxt1, active compounds read low 0.456 | S. cerevisiae deletion strains, locus YHR200W, strain rpn10, active compounds read low 0.357 | S. cerevisiae deletion strains, locus YIR030C, strain dcg1, active compounds read low 0.46 | S. cerevisiae deletion strains, locus YJL168C, strain set2, active compounds read low 0.527 | S. cerevisiae deletion strains, locus YKR001C, strain vps1, active compounds read low 0.189 | S. cerevisiae deletion strains, locus YLR102C, strain apc9, active compounds read low 0.543 | S. cerevisiae deletion strains, locus YLR268W, strain sec22, active compounds read low 0.406 | S. cerevisiae deletion strains, locus YLR371W, strain rom2, active compounds read low 0.391 | S. cerevisiae deletion strains, locus YLR418C, strain cdc73, active compounds read low 0.261 | S. cerevisiae deletion strains, locus YML032C, strain rad52, active compounds read low 0.408 | S. cerevisiae deletion strains, locus YML124C, strain tub3, active compounds read low 0.554 | S. cerevisiae deletion strains, locus YMR078C, strain ctf18, active compounds read low 0.852 | S. cerevisiae deletion strains, locus YMR223W, strain ubp8, active compounds read low 0.315 | S. cerevisiae deletion strains, locus YNL307C, strain MCK1, active compounds read low 0.222 | S. cerevisiae deletion strains, locus YNR052C, strain pop2, active compounds read low 0.137 | S. cerevisiae deletion strains, locus YOL012C, strain htz1 2.5 [resistant] | S. cerevisiae deletion strains, locus YOL147C, strain pex11, active compounds read low 0.451 | S. cerevisiae deletion strains, locus YOR136W, strain idh2, active compounds read low 0.531 | S. cerevisiae deletion strains, locus YOR144C, strain elg1, active compounds read low 0.619 | S. cerevisiae deletion strains, locus YOR316C, strain cot1, active compounds read low 0.416 | S. cerevisiae deletion strains, locus YPR119W, strain clb2, active compounds read low 0.645 | S. cerevisiae deletion strains, locus YPR163C, strain tif3, active compounds read low 0.37 | S. cerevisiae deletion strains, locus YPR167C, strain met16, active compounds read low 0.33 | S. cerevisiae deletion strains, strain wtn01, active compounds read low 0.229
inactive: S. cerevisiae deletion strains, locus YAL013W, strain DEP1, active compounds read low 0.995 | S. cerevisiae deletion strains, locus YBR021W, strain FUR4, active compounds read low 1 | S. cerevisiae deletion strains, locus YBR229C, strain ROT2, active compounds read low 0.997 | S. cerevisiae deletion strains, locus YDL035C, strain GPR1, active compounds read low 1.02 | S. cerevisiae deletion strains, locus YDL074C, strain BRE1, active compounds read low 1.02 | S. cerevisiae deletion strains, locus YDL101C, strain DUN1, active compounds read low 1 | S. cerevisiae deletion strains, locus YDL134C, strain PPH21, active compounds read low 1.01 | S. cerevisiae deletion strains, locus YDL185W, strain tfp1, active compounds read low 0.999 | S. cerevisiae deletion strains, locus YDR150W, strain NUM1, active compounds read low 1.02 | S. cerevisiae deletion strains, locus YDR162C, strain NBP2, active compounds read low 1 | S. cerevisiae deletion strains, locus YEL061C, strain CIN8, active compounds read low 0.979 | S. cerevisiae deletion strains, locus YER155C, strain BEM2, active compounds read low 0.994 | S. cerevisiae deletion strains, locus YER167W, strain BCK2, active compounds read low 1.01 | S. cerevisiae deletion strains, locus YGL078C, strain dbp3, active compounds read low 1 | S. cerevisiae deletion strains, locus YGL248W, strain PDE1, active compounds read low 0.996 | S. cerevisiae deletion strains, locus YGR078C, strain PAC10, active compounds read low 1 | S. cerevisiae deletion strains, locus YGR229C, strain SMI1, active compounds read low 1.01 | S. cerevisiae deletion strains, locus YHR030C, strain SLT2, active compounds read low 1.01 | S. cerevisiae deletion strains, locus YHR129C, strain ARP1, active compounds read low 1 | S. cerevisiae deletion strains, locus YIL066C, strain RNR3, active compounds read low 1.03 | S. cerevisiae deletion strains, locus YIL073C, strain SPO22, active compounds read low 1.1 | S. cerevisiae deletion strains, locus YIL125W, strain kgd1, active compounds read low 1.01 | S. cerevisiae deletion strains, locus YJL095W, strain BCK1, active compounds read low 1 | S. cerevisiae deletion strains, locus YJL134W, strain LCB3, active compounds read low 1 | S. cerevisiae deletion strains, locus YJL187C, strain SWE1 (second series), active compounds read low 1.01 | S. cerevisiae deletion strains, locus YJR043C, strain POL32, active compounds read low 1 | S. cerevisiae deletion strains, locus YJR075W, strain HOC1, active compounds read low 0.992 | S. cerevisiae deletion strains, locus YKL009W, strain mrt4, active compounds read low 1.02 | S. cerevisiae deletion strains, locus YKL068W, active compounds read low 1.01 | S. cerevisiae deletion strains, locus YKL085W, strain MDH1 (second series), active compounds read low 1.01 | S. cerevisiae deletion strains, locus YKL085W, strain MDH1, active compounds read low 1.01 | S. cerevisiae deletion strains, locus YKL190W, strain CNB1, active compounds read low 1 | S. cerevisiae deletion strains, locus YLR039C, strain RIC1, active compounds read low 1.02 | S. cerevisiae deletion strains, locus YLR058C, strain SHM2, active compounds read low 1 | S. cerevisiae deletion strains, locus YLR262C, strain YPT6, active compounds read low 1.08 | S. cerevisiae deletion strains, locus YLR330W, strain CHS5, active compounds read low 0.995 | S. cerevisiae deletion strains, locus YLR342W, strain FKS1 (second series), active compounds read low 1.04 | S. cerevisiae deletion strains, locus YML016C, strain PPZ1, active compounds read low 1.01 | S. cerevisiae deletion strains, locus YMR263W, strain SAP30, active compounds read low 1.01 | S. cerevisiae deletion strains, locus YMR307W, strain GAS1, active compounds read low 1.01 | S. cerevisiae deletion strains, locus YNL067W, strain RPL9B, active compounds read low 1.01 | S. cerevisiae deletion strains, locus YNL128W, strain TEP1, active compounds read low 1 | S. cerevisiae deletion strains, locus YNL153C, strain GIM3, active compounds read low 1.01 | S. cerevisiae deletion strains, locus YNL233W, strain BNI4, active compounds read low 1 | S. cerevisiae deletion strains, locus YNL250W, strain rad50, active compounds read low 1.02 | S. cerevisiae deletion strains, locus YNL271C, strain bni1, active compounds read low 1.02 | S. cerevisiae deletion strains, locus YNL298W, strain CLA4, active compounds read low 1.03 | S. cerevisiae deletion strains, locus YNL322C, strain KRE1, active compounds read low 1 | S. cerevisiae deletion strains, locus YOL006C, strain TOP1, active compounds read low 1.04 | S. cerevisiae deletion strains, locus YOR061W, strain CKA2, active compounds read low 0.998 | S. cerevisiae deletion strains, locus YOR069W, strain VPS5, active compounds read low 1 | S. cerevisiae deletion strains, locus YOR184W, strain ser1, active compounds read low 1.02 | S. cerevisiae deletion strains, locus YPL055C, strain LGE1, active compounds read low 0.976 | S. cerevisiae deletion strains, locus YPL241C, strain CIN2, active compounds read low 0.98 | S. cerevisiae deletion strains, locus YPR141C, strain kar3, active compounds read low 1.02 | S. cerevisiae strains, strain wild type, active compounds read low 0.984
